# From PubChem BioAssay AID1251 (SRMLSC, 2008)
# In all, about 200,000 compounds went through this assay and about 720 (0.36%) were called active. No stated cut-off is given here; in the data, active means inhibition above about 30%; inactive means the rest, inconclusive results apart. The entries come from a sample that favours actives as a whole.
# Test: antivirals against arbovirus infection, primary screen, cell-based, full library, 10K replicate subset (AID 1251)
# [1] = arbovirus infection cell-based antiviral screen, at 10 µM, stronger effect = higher value
structure (smiles),measurement,setting,value
NC(=O)COc1ccc(NC(=O)c2ccccc2-c2ccccc2)cc1,inhibition,[1],-1.27% (inactive)
CCn1c(SCC(=O)Nc2ccccc2F)nc2c(c1=O)SC(C)C2 (stereo unspecified),inhibition,[1],13.7% (inactive)
CC1Cc2nc(SCC(=O)Nc3ccccc3F)n(C)c(=O)c2S1 (stereo unspecified),inhibition,[1],6.16% (inactive)
COCCn1c(SCC(=O)Nc2cc(Cl)ccc2OC)nc2c(c1=O)SC(C)C2 (stereo unspecified),inhibition,arbovirus infection cell-based antiviral screen; at 10 µM; stronger effect = higher value,31.7% (active)
same,inhibition,arbovirus infection cell-based antiviral screen; measured here: 10K subset replicate screen; at 10 µM; stronger effect = higher value,23%
COc1ccc(C)cc1NC(=O)CSc1ccc(Cl)cc1,inhibition,[1],3.07% (inactive)
CC(=O)Nc1ccc(SCC(=O)Nc2ccccc2Oc2ccccc2)cc1,inhibition,[1],-11.3% (inactive)
O=C(CSc1ccccc1)Nc1cc(Cl)ccc1Oc1ccccc1,inhibition,[1],31.3% (active)
C=Cn1c(C(=O)O)ccc1-c1ccc(OC)cc1,inhibition,[1],-6.55% (inactive)
CCn1c(-c2cccnc2Cl)nc2cc(C)c(C)cc21,inhibition,[1],9.84% (inactive)
Cc1cc(F)ccc1S(=O)(=O)Nc1ncnc2scc(-c3ccc(F)cc3)c12,inhibition,[1],34.8% (active)
CCn1cnc2scc(-c3ccc(C)c(C)c3)c2c1=O,inhibition,[1],-10.7% (inactive)
COc1ccc(-c2csc3ncnc(Oc4ccc5c(C)cc(=O)oc5c4)c23)cc1,inhibition,[1],-19% (inactive)
Cc1cccc(C)c1NC(=O)Nc1ccccc1-n1ccnc1,inhibition,[1],0% (inactive)
CCN(/N=C/c1ccc(N(C)C)cc1)c1nc2ccccc2[nH]1,inhibition,[1],-9.69% (inactive)
CCNC(=S)NNC(=O)C1CCN(Cc2ccccc2)CC1,inhibition,[1],0.25% (inactive)
CCN(CCO)C(=S)Nc1cc(C(=O)OC)ccc1C(=O)OC,inhibition,[1],-0.56% (inactive)
CC(=O)Nc1ccc(Sc2ccccc2C(=O)N2CCCC2)cn1,inhibition,[1],12.2% (inactive)
CN(C)c1nc(-c2cccnc2)nc(-c2ccc(Cl)cc2)c1C#N,inhibition,[1],-9.56% (inactive)
O=C(CCN1CCN(C/C=C/c2ccccc2)CC1)Nc1cccc(F)c1,inhibition,[1],-4.37% (inactive)
CC/C(=N\NC(=S)NC(C)C)c1ccc(OC(F)F)cc1,inhibition,[1],1.93% (inactive)
CC(=O)NC(CC(=O)O)c1ccc(F)cc1 (stereo unspecified),inhibition,[1],4.26% (inactive)
CC(Nc1nc(N2CCCC2)nc2ccccc12)c1ccccc1 (stereo unspecified),inhibition,[1],-47.5% (inactive)
Cc1ccc(C(CC(=O)O)Nc2nc(N3CCCCC3)nc(N3CCCCC3)n2)cc1 (stereo unspecified),inhibition,[1],31.3% (active)
O=[N+]([O-])c1ccc2oc(-c3cccc(O)c3)nc2c1,inhibition,[1],0.35% (inactive)
COc1ccc(Nc2nc(NCc3ccco3)nc(N/N=C/c3ccccc3Cl)n2)cc1,inhibition,[1],-9.8% (inactive)
CC1CCCC(NC(=O)c2cccc(N3CCCC3=O)c2)C1C (stereo unspecified),inhibition,[1],15.1% (inactive)
O=C(Nc1ccc(-c2ccc3nncn3n2)cc1)C1CCCCC1,inhibition,[1],2.96% (inactive)
CC(CC(=O)O)C(=O)c1ccc(Cl)c([N+](=O)[O-])c1 (stereo unspecified),inhibition,[1],5.76% (inactive)
CCO[C@@H]1OC(C(=O)N2CCOCC2)=C[C@H](C)[C@H]1CCCO,inhibition,[1],1.57% (inactive)
COc1ccc(C(=O)OCC(=O)NC(=O)CCSc2ccccc2)cc1,inhibition,[1],-0.73% (inactive)
Cc1ccccc1Nc1scc(-c2ccc(Br)cc2)[n+]1-c1ccccc1C,inhibition,[1],15.8% (inactive)
O=C(CC1C(=O)NCCN1Cc1ccc(-c2ccccc2)cc1)NCC1CCOCC1 (stereo unspecified),inhibition,[1],1.09% (inactive)
Cc1ccc(CNC(=O)Cn2c(=O)c3sccc3n(Cc3cccc([N+](=O)[O-])c3)c2=O)cc1,inhibition,[1],-23.2% (inactive)
C/C(=N\NC(=O)c1ccc(NS(=O)(=O)c2cccs2)cc1)c1ccc2ccccc2c1,inhibition,[1],-27.7% (inactive)
Cc1ccccc1CSc1nnc(-c2ccccc2)c(=O)[nH]1,inhibition,[1],1.96% (inactive)
c1ccc(CSc2nnc(-c3ccco3)c(-c3ccco3)n2)cc1,inhibition,[1],13.1% (inactive)
O=c1[nH]c(SCc2ccccc2)nnc1-c1ccccc1,inhibition,[1],33.1% (active)
O=C(Cn1cnc([N+](=O)[O-])n1)NCCc1ccccc1,inhibition,[1],-2.73% (inactive)
O=C(Cc1c(F)cccc1Cl)Nc1ncc([N+](=O)[O-])s1,inhibition,[1],25.4% (inactive)
CC(=O)Oc1ccccc1C(=O)Nc1ncc([N+](=O)[O-])s1,inhibition,[1],31.3% (active)
O=C(CCc1ccccc1)Nc1ncc([N+](=O)[O-])s1,inhibition,[1],14.4% (inactive)
Cc1nc(-c2ccc(NC(=O)c3cccs3)cc2)cs1,inhibition,[1],-9.57% (inactive)
Cc1ccc(-c2csc(NC(=O)c3cccs3)n2)cc1,inhibition,[1],103% (active)
Cc1ccc(-c2csc(NNC(=O)c3ccccc3)n2)cc1,inhibition,[1],-29.2% (inactive)
COc1ccc(OC)c(-c2c(=O)n(OCc3ccccc3Br)c3ccccc3[n+]2[O-])c1,inhibition,[1],6.28% (inactive)
O=C(COC(=O)c1ccccc1)Nc1ccccc1Sc1ccccc1,inhibition,[1],-1.75% (inactive)
O=c1[nH]c(CN2CCN(S(=O)(=O)c3ccc4c(c3)OCCO4)CC2)nc2sc3c(c12)CCCC3,inhibition,[1],11.3% (inactive)
CCCCOc1ccc(NC(=O)[C@@H]2CCCN2C(=O)C2CCN(S(=O)(=O)c3ccc(C)cc3)CC2)cc1,inhibition,[1],-16.3% (inactive)
Cc1cc(C)c(C#N)c(N2CCC(C(N)=O)CC2)n1,inhibition,[1],2.87% (inactive)
CC(NC(=O)C(=O)NN=C1CCC(C(C)(C)C)CC1)c1ccccc1 (stereo unspecified),inhibition,[1],1.88% (inactive)
Cc1sc2nc(CC(N)=O)[nH]c(=O)c2c1-c1ccccc1,inhibition,[1],3.01% (inactive)
Cc1ccsc1C1C(C#N)=C(N)OC2=C1C(=O)CC(C)C2 (stereo unspecified),inhibition,[1],-1.92% (inactive)
C=CCN1C(=O)C(O)(CC(=O)c2ccccn2)c2ccccc21 (stereo unspecified),inhibition,[1],-2.77% (inactive)
Cc1ccc(C)c(Cn2nnc3c(=O)[nH]c(C(=O)Nc4ccc(F)cc4)nc32)c1,inhibition,[1],39.7% (active)
Cc1ccc(NC(=O)N2CCC(c3nc4c(nnn4Cc4c(F)cccc4Cl)c(=O)[nH]3)CC2)cc1,inhibition,[1],-3.45% (inactive)
O=C(Nc1ccc(F)cc1)N1CCCC(c2nc3c(nnn3Cc3ccccc3Cl)c(=O)[nH]2)C1 (stereo unspecified),inhibition,[1],12.4% (inactive)
CSCCNCc1cn(-c2ccc(F)cc2F)nc1-c1ccccc1C,inhibition,[1],-1.44% (inactive)
CCOC(=O)Cc1ncccc1C(=O)Nc1ccc(OC(F)(F)F)cc1,inhibition,[1],4.21% (inactive)
Cc1nn(Cc2ccc(Cl)cc2)c(Cl)c1/C=N/NC(=O)CNc1ccccc1F,inhibition,[1],-16.6% (inactive)
CC(=O)Nc1ccc(NC(=S)NC(=O)c2ccc([N+](=O)[O-])c(C)c2)cc1,inhibition,[1],-7.89% (inactive)
